Molecules are shown by their SMILES. Where a name gives a salt, the structure may show the parent alone.

From the supplement of paper PMC6607015 come the findings set out here.

What all share (conditions): compound concentration in added solution (µM; 5 µl added to 20 µl cells): 10; 18 h
The test system of assay [1] is A431. The experiment in a line: LBPA endosome anti-LBPA integrated intensity (sum per cell), Z-score; higher = more LBPA staining. An outline of the steps: (§1)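 Four 20× images per well were taken of HeLa MZ or A431 cells that had been seeded at 3,500 per well in 20 µl onto 5 µl of 10 µM compound solution in duplicate 384-well imaging plates. Before imaging, cells were incubated 18 h, fixed in 4% PFA and stained with 6C4 anti-LBPA antibody, filipin, propidium iodide and CellTracker green. Values are Z-scores normalised in AcuityXpress from MetaXpress-derived per-cell integrated LBPA or filipin intensity, either whole-cell or within LBPA endosomes.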

In assay [2] the test system is HeLa MZ. Described as above. In a few lines: as §1
The test system of assay [3] is A431. As to the kind of experiment: whole-cell filipin (free cholesterol) integrated intensity, Z-score; higher = more cholesterol staining. In a few lines:
as §1

Assay [4] deals with HeLa MZ. The assay is described as above. In a few lines: as §1
In assay [5] the test system is A431. As to the kind of experiment: filipin (cholesterol) integrated intensity within LBPA endosomes, Z-score; higher = more cholesterol in LBPA endosomes. An outline of the steps:
as §1

For assay [6], the system named is HeLa MZ. The description is as above. An outline of the steps: as §1

On to `CCOc1ccccc1OCC1CNCCO1` (stereo not drawn) [Viloxazine hydrochloride], for which the “LBPA endosome anti-LBPA integrated intensity (z-score)” value is -0.217 in the assay on A431 [1] and 0.639 with HeLa MZ [2]. Also, the “whole-cell filipin (z-score)” value was -0.124 in the assay with A431 [3] and -0.0106 in the assay on HeLa MZ [4]. In addition, the “filipin (z-score)” value in the assay on A431 [5] was -0.346; in the assay with HeLa MZ [6], -0.261.

As for `C[C@]12C=CC(=O)C=C1CC[C@@H]1[C@@H]2[C@@H](O)C[C@@]2(C)[C@H]1CC[C@]2(O)C(=O)CO` [Prednisolone], the “LBPA endosome anti-LBPA integrated intensity (z-score)” value in the assay with A431 [1] was -0.285; in the assay with HeLa MZ [2], -0.493. In addition, the “whole-cell filipin (z-score)” value was -0.674 with A431 [3] and -0.403 in the assay on HeLa MZ [4]. Moreover, the “filipin (z-score)” value in the assay with A431 [5] is -0.432; in the assay with HeLa MZ [6] it was -0.544.

In the case of `O=C(CCCN1CCN(c2ccccn2)CC1)c1ccc(F)cc1` [Azaperone], the figures for the “LBPA endosome anti-LBPA integrated intensity (z-score)” value in the assay with A431 [1] and with HeLa MZ [2] were -0.0879 and 0.592, respectively. Also, the results for the “whole-cell filipin (z-score)” value in the assay on A431 [3] and in the assay on HeLa MZ [4] were 0.0723 and 0.216, respectively. Further, the “filipin (z-score)” value with A431 [5] was -0.168; in the assay on HeLa MZ [6] it was 0.329.

On to `Cc1c(NC(C)C)c(=O)n(-c2ccccc2)n1C` [Isopyrin hydrochloride], for which the “LBPA endosome anti-LBPA integrated intensity (z-score)” value in the assay on A431 [1] is -0.574; in the assay with HeLa MZ [2], -1.29. The entries for the “whole-cell filipin (z-score)” value in the assay on A431 [3] and in the assay on HeLa MZ [4] were -0.495 and -0.424, respectively. Moreover, the “filipin (z-score)” value with A431 [5] is -0.515; with HeLa MZ [6], -0.531.

Consider `Nc1ccn([C@H]2CC[C@@H](CO)O2)c(=O)n1` [Zalcitabine], for which the “LBPA endosome anti-LBPA integrated intensity (z-score)” value is -0.426 in the assay with A431 [1] and -0.556 in the assay with HeLa MZ [2]. Also, the results for the “whole-cell filipin (z-score)” value in the assay on A431 [3] and in the assay with HeLa MZ [4] were 0.221 and 0.402, respectively. The “filipin (z-score)” value in the assay on A431 [5] was -0.388; with HeLa MZ [6], -0.459.

For `CO[C@H]1/C=C/O[C@@]2(C)Oc3c(C)c(O)c4c(O)c(c(/C=N/N5CCN(C6CCCC6)CC5)c(O)c4c3C2=O)NC(=O)/C(C)=C\C=C\[C@H](C)[C@H](O)[C@@H](C)[C@@H](O)[C@@H](C)[C@H](OC(C)=O)[C@@H]1C` [Rifapentine], the “LBPA endosome anti-LBPA integrated intensity (z-score)” value in the assay on A431 [1] is -0.344; in the assay on HeLa MZ [2], -0.538. Moreover, the “whole-cell filipin (z-score)” value with A431 [3] was -0.546; with HeLa MZ [4], -0.401. Moreover, the “filipin (z-score)” value in the assay with A431 [5] was -0.461; in the assay with HeLa MZ [6], -0.486.

Take `CCCCNc1ccc(C(=O)OCCN(C)C)cc1` [Tetraca? hydrochloride]: the “LBPA endosome anti-LBPA integrated intensity (z-score)” value with A431 [1] was -0.207; in the assay with HeLa MZ [2] it was 0.761. The “whole-cell filipin (z-score)” value was -0.403 with A431 [3] and -0.308 in the assay with HeLa MZ [4]. In addition, the “filipin (z-score)” value in the assay on A431 [5] was -0.238; in the assay on HeLa MZ [6] it was 0.182.

For `C(=C\c1ccccc1)/CN1CCN(C(c2ccccc2)c2ccccc2)CC1` [Cinnarizine], the “LBPA endosome anti-LBPA integrated intensity (z-score)” value is -0.223 in the assay with A431 [1] and 0.618 in the assay on HeLa MZ [2]. In addition, the “whole-cell filipin (z-score)” value in the assay with A431 [3] is -0.605; in the assay with HeLa MZ [4], -0.52. The figures for the “filipin (z-score)” value in the assay with A431 [5] and in the assay on HeLa MZ [6] were -0.314 and -0.0159, respectively.

As to `COc1ccc(C(=O)c2ccccc2)c(O)c1` [Oxybenzone], the “LBPA endosome anti-LBPA integrated intensity (z-score)” value in the assay on A431 [1] was -0.5; in the assay on HeLa MZ [2], -0.722. Further, the “whole-cell filipin (z-score)” value in the assay with A431 [3] was -0.24; in the assay on HeLa MZ [4] it was 0.387. Also, the “filipin (z-score)” value in the assay with A431 [5] is -0.525; in the assay on HeLa MZ [6], -0.452.

`CCc1cccc(CC)c1NC(=O)CN(CC(=O)O)CC(=O)O` [Etifenin]: the “LBPA endosome anti-LBPA integrated intensity (z-score)” value is -0.633 in the assay on A431 [1] and -1.24 in the assay on HeLa MZ [2]. Further, the figures for the “whole-cell filipin (z-score)” value with A431 [3] and in the assay with HeLa MZ [4] were -0.798 and -0.697, respectively. Besides, the figures for the “filipin (z-score)” value in the assay with A431 [5] and in the assay on HeLa MZ [6] were -0.521 and -0.638, respectively.

Consider `CC(C)(Oc1ccc(Cl)cc1)C(=O)O` [Clofibric acid], for which the “LBPA endosome anti-LBPA integrated intensity (z-score)” value in the assay with A431 [1] was -0.512; in the assay on HeLa MZ [2] it was -0.676. The “whole-cell filipin (z-score)” value in the assay with A431 [3] is -0.43; in the assay with HeLa MZ [4] it was -0.52. Further, the “filipin (z-score)” value in the assay with A431 [5] is -0.514; with HeLa MZ [6], -0.568.

Consider `CC(C)NNC(=O)c1ccncc1` [Iproniazide phosphate], for which the “LBPA endosome anti-LBPA integrated intensity (z-score)” value in the assay on A431 [1] is -0.439; with HeLa MZ [2] it was -0.948. In addition, the “whole-cell filipin (z-score)” value is -0.562 in the assay with A431 [3] and -0.228 in the assay on HeLa MZ [4]. Also, the entries for the “filipin (z-score)” value in the assay with A431 [5] and with HeLa MZ [6] were -0.44 and -0.477, respectively.

For `Clc1ccc(CCC(Cn2ccnc2)Sc2c(Cl)cccc2Cl)cc1` (stereo not drawn) [Butoconazole nitrate], the figures for the “LBPA endosome anti-LBPA integrated intensity (z-score)” value in the assay with A431 [1] and in the assay on HeLa MZ [2] were 1.95 and 2.23, respectively. The “whole-cell filipin (z-score)” value with A431 [3] turned out to be 1.71; in the assay on HeLa MZ [4], 2.17. Besides, the “filipin (z-score)” value with A431 [5] was 2.22; in the assay with HeLa MZ [6], 2.14.

For `COCCCOc1ccnc(C[S+]([O-])c2nc3ccccc3[nH]2)c1C` (stereo not drawn) [Rabeprazole Sodium salt], the “LBPA endosome anti-LBPA integrated intensity (z-score)” value in the assay with A431 [1] is -0.587; with HeLa MZ [2] it was -0.545. The “whole-cell filipin (z-score)” value with A431 [3] stood at 0.0453; in the assay on HeLa MZ [4], 1.99. Also, the “filipin (z-score)” value was -0.44 in the assay with A431 [5] and -0.189 in the assay on HeLa MZ [6].

With `OCCOCCN1CCN(C2=Nc3ccccc3Sc3ccccc32)CC1` [Quetiapine], the “LBPA endosome anti-LBPA integrated intensity (z-score)” value in the assay on A431 [1] was -0.603; in the assay on HeLa MZ [2], 0.201. In addition, the “whole-cell filipin (z-score)” value in the assay on A431 [3] was -0.454; with HeLa MZ [4] it was -0.549. In addition, the “filipin (z-score)” value with A431 [5] was -0.515; in the assay with HeLa MZ [6] it was -0.0994.

As to `Cn1c(=O)c2c(ncn2CC2OCCO2)n(C)c1=O` [Doxofylline], the “LBPA endosome anti-LBPA integrated intensity (z-score)” value with A431 [1] is -0.341; in the assay with HeLa MZ [2], 0.313. Further, the results for the “whole-cell filipin (z-score)” value in the assay with A431 [3] and in the assay with HeLa MZ [4] were -0.207 and -0.159, respectively. The “filipin (z-score)” value in the assay on A431 [5] was -0.416; with HeLa MZ [6], -0.528.

For `OC(CCN1CCCC1)(c1ccccc1)C1CCCCC1` (stereo not drawn) [Procyclidine hydrochloride], the “LBPA endosome anti-LBPA integrated intensity (z-score)” value in the assay on A431 [1] is -0.0883; with HeLa MZ [2], 0.3. Besides, the “whole-cell filipin (z-score)” value with A431 [3] was found to be 0.506; with HeLa MZ [4], 0.736. For the same molecule, the “filipin (z-score)” value stood at 0.0344 with A431 [5] and 0.437 with HeLa MZ [6].

Turning to `CCOC(=O)C1=C(C)NC(C)=C(C(=O)OCC)C1c1ccccc1/C=C/C(=O)OC(C)(C)C` [Lacidipine], the “LBPA endosome anti-LBPA integrated intensity (z-score)” value with A431 [1] turned out to be 0.359; with HeLa MZ [2], 1.4. The “whole-cell filipin (z-score)” value amounted to 0.71 in the assay with A431 [3] and 1.28 in the assay with HeLa MZ [4]. For the same molecule, the “filipin (z-score)” value is 0.446 in the assay on A431 [5] and 0.927 in the assay on HeLa MZ [6].

On to `CN(C)CCN(Cc1ccccc1)c1ccccn1` [Tripelennamine hydrochloride], for which the “LBPA endosome anti-LBPA integrated intensity (z-score)” value in the assay on A431 [1] was -0.213; with HeLa MZ [2], 1.28. For the same molecule, the “whole-cell filipin (z-score)” value in the assay with A431 [3] was determined as 0.0432; with HeLa MZ [4] it was 0.362. Moreover, the “filipin (z-score)” value in the assay with A431 [5] is -0.29; with HeLa MZ [6], 0.335.

For `Clc1cccc(Cl)c1NC1=NCCN1` [Clonidine hydrochloride], the “LBPA endosome anti-LBPA integrated intensity (z-score)” value in the assay on A431 [1] was -0.318; in the assay with HeLa MZ [2], -0.0581. Further, the “whole-cell filipin (z-score)” value in the assay on A431 [3] is -0.585; with HeLa MZ [4] it was -0.0901. The “filipin (z-score)” value in the assay on A431 [5] is -0.436; in the assay on HeLa MZ [6], -0.268.

Regarding `CN(C)CCC=C1c2ccccc2COc2ccccc21` [Doxepin hydrochloride], the “LBPA endosome anti-LBPA integrated intensity (z-score)” value in the assay with A431 [1] was determined as 1.38; in the assay on HeLa MZ [2], 1.22. Moreover, the “whole-cell filipin (z-score)” value is 1.29 in the assay on A431 [3] and -0.0249 with HeLa MZ [4]. The “filipin (z-score)” value amounted to 1.62 with A431 [5] and 1.18 in the assay on HeLa MZ [6].

For the molecule `Cc1c(N(C)C)c(=O)n(-c2ccccc2)n1C` [Amidopyrine], the “LBPA endosome anti-LBPA integrated intensity (z-score)” value was -0.435 in the assay on A431 [1] and -0.447 in the assay with HeLa MZ [2]. Further, the “whole-cell filipin (z-score)” value is -0.729 in the assay on A431 [3] and 0.0263 with HeLa MZ [4]. Moreover, the “filipin (z-score)” value in the assay with A431 [5] is -0.495; in the assay with HeLa MZ [6], -0.518.

For `CN(C)[C@@H]1C(O)=C(C(N)=O)C(=O)[C@@]2(O)C(O)=C3C(=O)c4c(O)ccc(Cl)c4[C@@](C)(O)[C@H]3C[C@@H]12` [Chlortetracycline hydrochloride], the “LBPA endosome anti-LBPA integrated intensity (z-score)” value in the assay on A431 [1] was -0.612; in the assay on HeLa MZ [2], -0.752. Also, the “whole-cell filipin (z-score)” value in the assay with A431 [3] was -1.07; in the assay with HeLa MZ [4], -1.11. Also, the “filipin (z-score)” value in the assay with A431 [5] was -0.66; in the assay on HeLa MZ [6] it was -0.819.
